USP10 inh = inhibitors of human USP10 deubiquitinase. actives 1.1% (n = 47,000). inhibition, % at 20 µM. Ubiquitin carboxyl-terminal hydrolase 10 (Homo sapiens), Q14694. purified USP10, Ub-rhodamine fluorescence, 60 min
UCHL1 block = inhibitors of human UCHL1 deubiquitinase. Ubiquitin carboxyl-terminal hydrolase isozyme L1 (Homo sapiens), P09936. purified UCHL1, Ub-rhodamine cleavage fluorescence. inhibition, % at 20 µM. actives 0.2% (n = 47,000)
OTUD3 block = inhibitors of human OTUD3 deubiquitinase; OTU domain-containing protein 3 (Homo sapiens), Q5T2D3; purified OTUD3, Ub-rhodamine fluorescence, 2 h; inhibition, % at 25 µM; actives 0.7% (n = 47,000)
USP7 block = inhibitors of human USP7 deubiquitinase | purified USP7, Ub-rhodamine cleavage fluorescence | Ubiquitin carboxyl-terminal hydrolase 7 (Homo sapiens), Q93009 | inhibition, % at 20 µM | AID 1645854, 2021 | actives 0.3% (n = 47,000)
USP8 block = inhibitors of human USP8 deubiquitinase; Ubiquitin carboxyl-terminal hydrolase 8 (Homo sapiens), P40818; purified USP8, Ub-rhodamine cleavage fluorescence, 30 min; inhibition, % at 20 µM; actives 4.2% (n = 47,000)
* = called active by the depositor. Sampled rows, rich in hits. Any-hit rate of the full collection: about 4.9%. No stated cut-off is given here; in the data, active means inhibition above about 30%; inactive means the rest.

SMILES	USP10 inh	UCHL1 block	OTUD3 block	USP7 block	USP8 block
O=C(Nc1ccc(-n2cccc2)cc1)c1cccc([N+](=O)[O-])c1	19	-4	0	0	31*
COc1ccc(CNS(=O)(=O)c2cc(-c3[nH]ncc3C(=O)N3CCCC3)oc2C)cc1	2	8	13	-44	4
Cc1cc(NC(=O)Cn2c(=O)n(CCCCCC(=O)NCc3ccc4c(c3)OCO4)c(=O)c3sccc32)n[nH]1	6	0	0	5	5
Cc1c(CCC(=O)N2CC[C@@]3(O)CCCC[C@H]3C2)c(=O)oc2cc(OCc3ccc(F)cc3F)ccc12	2	9	12	-2	22
CC(=O)c1ccc(NC(=O)c2ccc(N3CCCCS3(=O)=O)cc2Cl)cc1	10	9	8	14	31*
COC(=O)c1ccc(NC(=O)c2nc(-c3ccccc3)oc2C)cc1	-3	-6	-37	-5	-24
O=C(Nc1cccc(Br)c1)c1cc(-c2cccnc2)n[nH]1	37*	11	20	28	98*
Cc1ccccc1NC(=O)Cn1c(=O)n(CC(C)C)c(=O)c2nscc21	-3	13	-20	-71	38*
O=C(CN(c1cc(C(F)(F)F)ccc1Cl)S(=O)(=O)c1ccccc1)NCc1ccco1	2	7	12	-2	32*
CCn1nnc(NCc2ccccc2OCc2ccc(Cl)cc2)n1	11	5	7	-40	0
Fc1ccc(-c2noc(-c3ccc(N4CCC5(CC4)OCCO5)nc3)n2)cc1	1	0	4	5	7
CC1=C(C#N)C(C(F)(F)F)(C(F)(F)F)N=C(Cc2ccccc2)N1	2	0	-4	-4	1
CC(=O)N[C@@H]1C[C@H](c2cccc(-c3ccc(F)cc3)c2)O[C@@H]2CCC[C@@H]12	0	4	0	-2	11
CCC(Sc1cccc(NC(=O)C2CCCCC2)c1)C(=O)Nc1cc([N+](=O)[O-])ccc1C (stereo unspecified)	0	27	21	-104	63*
C=C1Nc2ccccc2C(=O)N1c1cccc(NC(=O)c2ccc(C)c(C)c2)c1	-2	6	30*	2	0
COC(=O)CC1CC2=C(C(=O)c3c(O)cccc3C2=O)C(C)O1 (stereo unspecified)	-13	5	24	-132	-46
Cc1noc(C)c1CC(=O)Nc1nnc(-c2ccc(C(C)C)cc2)s1	5	-4	-8	1	32*
CCCCNC(=O)c1cc2cn(C3CC3)cc2s1	-4	-7	-28	-24	78*
N#Cc1ccc(C(=O)Nc2cnn(-c3ncc(N4CCCC4)cn3)c2)cc1	-6	-7	-27	-5	-49
O=C(Nc1ccc2nc3n(c(=O)c2c1)CCCC3)c1ccc2c(c1)OCO2	-4	4	-8	3	-4
Cc1nnc(-c2ccc3ccn(CC(=O)N4CCCc5ccccc54)c3c2)o1	85*	51*	2	-27	91*
CC(C)Cn1c(=O)c2nscc2n(CC(=O)NCc2ccccc2)c1=O	-7	10	1	-48	39*
COc1ccccc1C1CC(c2ccccc2)N(C(=O)CC(C)C)c2ncnn21 (stereo unspecified)	2	9	21	2	4
O=C(NCCn1c(=O)n(Cc2ccc(F)cc2)c2cccnc21)C1CCOC1 (stereo unspecified)	-4	-41	-93	-69	-56
O=C(CC[C@@H]1NC(=O)N(Cc2ccccc2)C1=O)Nc1ccc2c(c1)OCO2	1	0	6	6	19
SMILES	USP10 inh	UCHL1 block	OTUD3 block	USP7 block	USP8 block
CC(C)c1cc(C2CCCN2C(=O)Cc2c(F)cccc2Cl)no1 (stereo unspecified)	-1	-1	-2	-14	5
CN1C(=O)N(CC(=O)N2CCCC2c2cncc(-n3ccnc3)n2)C(=O)C12CCCCC2 (stereo unspecified)	0	1	9	-1	36*
Cn1ccc2c(cc(C(=O)NC3CCCCCC3)n2C)c1=O	3	-1	0	0	-130
COc1ccccc1C(=O)Nc1ccc(-c2nc3ccccc3o2)c(O)c1	32*	-2	25	14	37*
CCc1nc(CCNC(=O)Nc2cc(Cl)cc(Cl)c2)cs1	-3	0	6	-46	1
CN1[C@@H](CCC(=O)N2CCC(O)CC2)CNC(=O)[C@@H]2[C@H]1CCN2Cc1ccc(O)cc1	-3	12	19	-7	66*
COc1ccc(-n2ccc(=O)c(-c3nc(-c4ccc(F)cc4)no3)n2)cc1	4	5	14	8	85*
O=C(Cc1ccc(-n2c(=O)c3ccccc3n(CC(=O)Nc3cc(F)ccc3F)c2=O)cc1)NCC1CCCO1 (stereo unspecified)	-5	1	-12	3	-2
O=C(CCCn1c(=O)c2sccc2n(Cc2ccc(F)cc2)c1=O)NCc1ccco1	1	1	9	-25	33*
O=C(Nc1nccnc1C(=O)NCc1ccccn1)c1ccccc1	-1	1	-5	1	38*
Cc1cccc(C)c1NC(=O)CN1C(=O)CC(c2ccccc2)=Nc2ccccc21	39*	-3	0	3	-11
CC(=O)N1CCC2(CC1)N=C(c1ccccc1O)CC(c1ccc(C)cc1)N2 (stereo unspecified)	-2	-1	-8	-31	12
CC(C)(C)c1nn(-c2ccc(Cl)cc2)c2[nH]c(=O)c(CNCCc3ccccc3)cc12	-2	-4	-7	0	-5
Cc1ccc(CNC(=O)CCc2c(C)nn(-c3cc(N4CCCC4)ncn3)c2C)o1	-3	-10	-8	-8	-37
COCCNC(=O)Cn1nnc(-c2ccc(-c3ccc(OC)cc3)cc2)n1	13	3	12	12	26
COc1ccccc1OCCSc1nnc(-c2ccc3c(c2)OCCCO3)n1C	1	2	19	78*	11
CCC(C(=O)NCc1ccc2c(c1)cc(C)n2C)c1ccccc1 (stereo unspecified)	-6	-17	-45	-15	-35
Cc1ccc(NC2=NC(c3ccccc3)(C(F)(F)F)C(C#N)=C3C=CC=CN23)cc1 (stereo unspecified)	-17	-1	-2	2	63*
O=C(Nc1ccccc1Cl)c1ccn(COc2ccccc2F)n1	5	1	20	9	35*
Cc1ccc(NC(=O)c2cc3c(s2)CCC3)cc1	14	17	12	-4	49*
O=C(COC(=O)c1cc2ccccc2cc1O)NCCc1ccccc1	15	1	8	8	42*
O=C(Nc1cccc(Cl)c1)c1ncn2c1CNS(=O)(=O)c1ccccc1-2	37*	6	12	-61	23
